Tb PGK inh: qHTS Assay to Find Inhibitors of Phosphoglycerate Kinase; Phosphoglycerate kinase, glycosomal (Trypanosoma brucei brucei), P07378; PGK/GAPDH coupled, Kinase-Glo luminescence, 60 min; Potency, µM (series often up to 57.5 µM), for inactives: at the top dose activity change, negative = inhibition, actives largely listed as inhibitors; actives 0.043% (n = 380,000); AID 602233, 2012; further: potency means the concentration at half of the fitted maximal effect; nearly all actives have a fitted effect of over 60% in size
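Recombinant glycosomal PGK reaction used 1,3-bisphosphoglycerate generated in-well by GAPDH (100nM final) in 100mM TEA pH 7.6, 5mM MgCl2, 0.01% Tween-20. After 60 minutes at room temperature, ATP was read by Kinase-Glo Plus luminescence end-point.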
RGS4 inh: Inhibitors of Regulator of G Protein Signaling (RGS) 4: qHTS. Transcreener GDP fluorescence polarization, RGS4-accelerated GTP hydrolysis. Potency, µM (titrated, usually from 114 µM), without a hit: at the top dose activity change, negative = inhibition, most hits filed as inhibitors. actives 0.039% (n = 390,000). Regulator of G-protein signaling 4 (Homo sapiens), P49798; further: potency means the concentration at half of the fitted maximal effect; nearly all actives have a fitted effect of over 75% in size
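MLSMR compounds (23 nl, pin-transferred) preincubated 10 min at room temperature with a 500nM (2x) first reagent, then RGS4 at 900nM (2x) plus Transcreener GDP mix added; fluorescence polarization (620/688 nm) read before and after 90 min at 30 °C.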
KCNH2 WT inh: qHTS for Inhibitors of KCHN2 3.1: Wildtype qHTS. Voltage-gated inwardly rectifying potassium channel KCNH2 (Homo sapiens), Q12809. U2OS, BacMam KCNH2, thallium flux FluxOr; hits give low values. activity change, % at 1.84 µM. actives 0.37% (n = 340,000);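 active means maximum activity change below -70%; inconclusive means maximum activity change between -70% and -50%; inactive means maximum activity change above -50%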
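U2OS cells transduced with wild-type KCNH2 virus are loaded with FluxOr dye for 45 min, and thallium flux is measured in kinetic reads before and after stimulation buffer. Rate constants are normalized to DMSO controls.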
KCNH2 3.1 block: qHTS for Inhibitors of KCHN2 3.1: Mutant qHTS. U2OS KCNH2 3.1, thallium flux FluxOr; hits give low values. activity change, % (tested at about 1.8 µM). actives 0.95% (n = 340,000). AID 720553, 2013;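 active means maximum activity change below -70%; inconclusive means maximum activity change from -70% to -50%; inactive means maximum activity change above -50%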;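 further: thallium influx rate constant from kinetic fluorescence after stimulation buffer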
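Normalized rate constant (relative to positive and negative DMSO controls) derived from a 2 min kinetic fluorescence read after stimulation; U2OS cells expressing the 3.1 isoform via virus at 1.77 x 10^8 /mL.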
Pin1 inhibitor: qHTS Assay to Find Inhibitors of Pin1; Peptidyl-prolyl cis-trans isomerase NIMA-interacting 1 (Homo sapiens), Q13526; Pin1 FP peptide displacement, HiFluor488, 10 min; Potency, µM (series often up to 115 µM), without a hit: top-dose activity, negative = inhibition, most hits filed as inhibitors; actives 0.009% (n = 390,000); active means well fitted inhibition curve with a large enough effect in the polarisation, with a control signal flat, not every such curve was filed as active; inconclusive means small, poorly fitted or top-dose-only effect, or effect the other way, or a change in a side signal; inactive means no such curve, though single readings can be large or run the other way; the % refers to the polarisation; further: potency means the concentration at half of the fitted maximal effect
KAT2A inh: qHTS Assay for Inhibitors of GCN5L2 | Histone acetyltransferase KAT2A (Homo sapiens), Q92830 | GCN5L2 HAT assay, ThioGlo1 CoA-SH fluorescence | Potency, µM (top dose mostly 58.9 µM), inactives show at the highest dose activity change, negative = inhibition, usual class: inhibitors | actives 0.21% (n = 390,000); further: potency means the concentration at half of the fitted maximal effect
Target sequence (Q92830 whole entry, looked up): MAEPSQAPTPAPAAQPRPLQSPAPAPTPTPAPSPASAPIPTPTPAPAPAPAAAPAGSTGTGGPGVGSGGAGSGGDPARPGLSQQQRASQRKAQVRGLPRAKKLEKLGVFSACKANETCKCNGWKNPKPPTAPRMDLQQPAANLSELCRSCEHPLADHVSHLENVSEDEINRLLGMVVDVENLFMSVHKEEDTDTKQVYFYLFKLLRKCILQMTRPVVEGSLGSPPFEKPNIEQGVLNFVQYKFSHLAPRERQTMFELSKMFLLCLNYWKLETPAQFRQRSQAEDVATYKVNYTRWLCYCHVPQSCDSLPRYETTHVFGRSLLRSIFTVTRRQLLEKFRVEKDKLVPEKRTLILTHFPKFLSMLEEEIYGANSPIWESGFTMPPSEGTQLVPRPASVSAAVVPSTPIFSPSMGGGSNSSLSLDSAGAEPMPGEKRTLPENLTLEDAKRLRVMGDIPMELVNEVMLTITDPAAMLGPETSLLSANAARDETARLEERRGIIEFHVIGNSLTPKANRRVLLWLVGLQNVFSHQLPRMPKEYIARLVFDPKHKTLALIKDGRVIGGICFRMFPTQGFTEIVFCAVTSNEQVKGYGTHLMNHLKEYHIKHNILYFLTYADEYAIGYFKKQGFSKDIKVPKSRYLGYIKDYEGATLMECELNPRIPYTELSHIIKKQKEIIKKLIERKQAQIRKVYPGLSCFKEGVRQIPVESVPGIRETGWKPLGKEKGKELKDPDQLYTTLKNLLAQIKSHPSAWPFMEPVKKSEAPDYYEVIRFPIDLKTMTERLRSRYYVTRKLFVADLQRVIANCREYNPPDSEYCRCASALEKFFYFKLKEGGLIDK
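Fluorescence readout, Ex340nm/Em540nm: ThioGlo1 (50uM final) reacts with free CoA thiol released as 20nM GCN5L2 acetylates H3(1-25) peptide (75uM) using acetyl-CoA (70uM). Compound and enzyme sat 15 min beforehand; 20 min room-temperature reaction.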
* = called active by the depositor; [ ] = remark or other dose. Hits are enriched below; roughly 1.2% of the tested compounds scored in any of these assays. Unless noted, the call rests on the fitted dose curve; in most records, active means well fitted curve in the direction sought with a large enough effect; inconclusive means small, poorly fitted or top-dose-only effect, or another doubt; inactive means no such curve, though single readings can be large; an effect the other way counts as inactive or inconclusive. On the % scale 0 is the no-effect control and ±100 the full control effect.

Screening CC(C)(C)OC(=O)N1CCC(NC(=O)c2nc[nH]c2C(=O)N2CCc3ccccc3C2)CC1 returned Tb PGK inh 9%, RGS4 inh -12%, KCNH2 WT inh 6, KCNH2 3.1 block 0, Pin1 inhibitor 3% and KAT2A inh 0%.
Screening CCCOc1ccc(S(=O)(=O)NCCCN2CCOCC2)c2ccccc12 returned Tb PGK inh -14%, RGS4 inh 28%, KCNH2 WT inh -206*, KCNH2 3.1 block -13, Pin1 inhibitor -4% and KAT2A inh -1%.
Screening CCC(=O)Nc1ccc2c(c1)nc(CN1CCN(C(C)=O)CC1)n2C returned Tb PGK inh -2%, RGS4 inh -9%, KCNH2 WT inh -4, KCNH2 3.1 block 1, Pin1 inhibitor -6% and KAT2A inh 32µM*.
For O=C(N/N=C/c1cccs1)c1n[nH]c2c1CCCC2 the results were Tb PGK inh inconclusive, RGS4 inh -3%, KCNH2 WT inh -1, KCNH2 3.1 block -1, Pin1 inhibitor -9% and KAT2A inh 0%.
O=S(=O)(c1ccc(S(=O)(=O)N2CCN(Cc3ccccc3)CC2)cc1)N1CCOCC1 was read as KAT2A inh -1%.
`Cc1ccc(NC(=O)CSc2nc(=O)n(CCN3CCOCC3)c3c2CCC3)c(C)c1` gave Tb PGK inh 3%, RGS4 inh 16%, Pin1 inhibitor -3% and KAT2A inh -3%.
COc1ccc(OCCN2CCN(C(=O)c3ccc(OC)cc3)CC2)cc1 was read as Tb PGK inh 5%, RGS4 inh -2%, KCNH2 WT inh 2, KCNH2 3.1 block -48, Pin1 inhibitor -3% and KAT2A inh -22%.
For CC1CCN(S(=O)(=O)c2ccc(C(=O)NCc3cccnc3)cc2)CC1 the results were Tb PGK inh inactive, RGS4 inh -8%, KCNH2 WT inh -263*, KCNH2 3.1 block 3, Pin1 inhibitor -9% and KAT2A inh -5%.
Screening Cc1c(NC(=O)Nc2cccc(C(F)(F)F)c2)sc2nc3n(c(=O)c12)CCC(C)CC3 (configuration not stated) returned Tb PGK inh -6%, RGS4 inh -7%, Pin1 inhibitor 10% and KAT2A inh -3%.
For CC(=O)c1ccc(Oc2cc(C)nc(N3CCOCC3)n2)cc1 the results were Tb PGK inh -10%, RGS4 inh 13%, KCNH2 WT inh -2, KCNH2 3.1 block -136*, Pin1 inhibitor 2% and KAT2A inh -3%.
For Cc1ccc2occ(-c3cc(-c4ccccc4)nc4c3COc3ccccc3-4)c(=O)c2c1 the results were Tb PGK inh 3%, RGS4 inh -23%, Pin1 inhibitor 2% and KAT2A inh -10%.
`CCCCC/C=C\C/C=C\C/C=C\CC1OC1CCCC(=O)O` (configuration not stated) gave RGS4 inh 38µM* and KAT2A inh 9%.
CCC(=O)c1ccc(OCC(O)CN(CCc2ccccc2)Cc2ccccc2)cc1 (configuration not stated) was read as Tb PGK inh -1%, RGS4 inh 6%, KCNH2 WT inh -6, KCNH2 3.1 block -70*, Pin1 inhibitor 4% and KAT2A inh -15%.
`Cc1c(C(=O)N(C)C)sc2c1c(=O)n(-c1ccc(Cl)c(Cl)c1)c(=O)n2CC(=O)N1CCCCC1C` (configuration not stated) gave Tb PGK inh inactive, RGS4 inh 24%, Pin1 inhibitor -7% and KAT2A inh -5%.
Screening Cc1ccc(S(=O)(=O)N2C=CC(C(F)(F)F)=NCC2)cc1 returned Tb PGK inh 4%, RGS4 inh 4%, KCNH2 WT inh -76*, KCNH2 3.1 block 13, Pin1 inhibitor -2% and KAT2A inh -6%.
Screening Cc1cc(-c2cc(-c3ccccc3)on2)nc(NC2CCCC2)n1 returned Tb PGK inh -6%, RGS4 inh 7%, KCNH2 WT inh 0, KCNH2 3.1 block -70*, Pin1 inhibitor 2% and KAT2A inh -5%.
For COCCn1c(=O)c(-c2ccc(F)cc2)nc2cnc(OC)nc21 the results were KAT2A inh -10%.
`O=C(c1ccc([N+](=O)[O-])cc1)N(Cc1cccs1)C1CCS(=O)(=O)C1` (configuration not stated) gave Tb PGK inh -6%, RGS4 inh 19%, KCNH2 WT inh 31, KCNH2 3.1 block -101*, Pin1 inhibitor -6% and KAT2A inh 16%.
Screening c1ccc(C[C@H]2CN=C(Nc3ccccc3)N2CCCC2CCCC2)cc1 returned Tb PGK inh -1%, RGS4 inh -13%, KCNH2 WT inh -93*, KCNH2 3.1 block -96*, Pin1 inhibitor -7% and KAT2A inh 4%.
`O=C(c1ccccc1)c1ccc(OCCCCN2CCCCC2)cc1` gave Tb PGK inh inactive, RGS4 inh -48%, KCNH2 WT inh 17, KCNH2 3.1 block -49, Pin1 inhibitor 0% and KAT2A inh 0%.
CCCCn1c(N)c(N(CC)C(=O)CCNC(=O)c2ccc(Cl)cc2)c(=O)[nH]c1=O was read as Tb PGK inh 2%, RGS4 inh -29%, KCNH2 WT inh -2, KCNH2 3.1 block 3, Pin1 inhibitor -4% and KAT2A inh 1%.
For O=C(c1nc(SCc2ccc([N+](=O)[O-])cc2)n2ccccc12)C(F)(F)F the results were Tb PGK inh 5%, RGS4 inh 8%, KCNH2 WT inh 20, KCNH2 3.1 block -71*, Pin1 inhibitor -1% and KAT2A inh 1%.
For Cc1ccc(-n2ncc3c(=O)n(CC(N)=O)cnc32)cc1C the results were Tb PGK inh 6%, RGS4 inh 7%, KCNH2 WT inh 12, KCNH2 3.1 block 22, Pin1 inhibitor 0% and KAT2A inh 4µM*.

Screening data (PubChem)
